Assay outcomes (PubChem BioAssay)
In the library only some 5.7% were active in any assay of this set; here they are far more common.
ssDAF12 agonist = S. stercoralis DAF-12 activation, primary screen; HEK293 ssDAF-12/GRIP1 lit1-tk-luc reporter, luminescence; % of 3 µM dafachronic acid response; activation, % at 6.8 µM; 1% of 370,000 active;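 active = activation above the mean over all tested compounds plus 3 SD, cut at about 0.9% in these data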;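 note: 0% = DMSO-only wells and 100% = 3 µM delta7-dafachronic acid wells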
hgDAF-12 ag = agonists of H. glycines DAF-12 nuclear receptor. HEK293 GAL4-hgDAF12 UAS-luciferase reporter, agonist luminescence; normalized to butyrate control. activation, % at 6.8 µM. 1.8% of 370,000 active;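 active = activation above a cutoff set at the mean of all screened compounds plus 3 SD, cut at about 10% in these data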;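 note: 0% = DMSO wells and 100% = sodium butyrate wells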
AHR act = activates the human aryl hydrocarbon receptor. P35869. AHR-responsive luciferase reporter cells, luminescence. activation, % at 5 µM. 2.5% of 320,000 active. AID 2796; in the data active = activation above about 47%;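 note: 0% = vehicle wells and 100% = reference agonist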
DAX1 inh-1 = blocks DAX1 repression of SF-1 activated StAR promoter; 1.1% of 370,000 active; inhibition, % at 6.8 µM; HEK293T StAR-luciferase reporter, SF-1/DAX-1 repression relief; AID 652010;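 active = inhibition above the mean over all tested compounds plus 3 SD, cut at about 3.6% in these data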;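 note: 0% = DAX-1 cells with DMSO and 100% = cells lacking DAX-1 with DMSO; higher inhibition means more luminescence from relief of DAX-1 repression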
hcDAF12 agonist = activators of H. contortus DAF-12 nuclear receptor | activation, % at 6.8 µM | HEK293 hcDAF-12 lit1-tk-luc reporter, luminescence; 0% DMSO, 100% Δ7-dafachronic acid | 1.4% of 370,000 active;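 active = activation above the mean of all tested compounds plus 3 SD, cut at about 5.5% in these data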;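 note: 100% = response to 3 µM Δ7-dafachronic acid high control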
DAX1 inh-2 = inhibits human nuclear receptor DAX1; inhibition, % at 6.75 µM; P51843; 0.99% of 340,000 active; HEK293 Gal4-DAX1 luciferase reporter, luminescence;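 active = inhibition above the mean over all tested compounds plus 3 SD, cut at about 4.2% in these data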;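 note: 0% = DAX1-transfected cells with DMSO and 100% = empty-vector control cells with DMSO; inhibition shows as a rise in luminescence from relieved DAX1 repression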
Numbers without * were called inactive; nt = no result given.

SMILES | ssDAF12 agonist | hgDAF-12 ag | AHR act | DAX1 inh-1 | hcDAF12 agonist | DAX1 inh-2
COC(=O)c1c2[n+](cc3cc(OC)c(OC)cc13)CCc1cc(OC)c(OC)cc1-2 | -1 | 1 | 1 | 0 | 0 | 4.5*
CCC(=NCc1cc(OC)cc(OC)c1)c1c(O)[nH]c(=O)[nH]c1=O | -2 | -2 | 14 | 0 | -2 | 0
CC1=CC(C)CC(C)OC(=O)CC(c2ccc(O)cc2)NC(=O)C(Cc2c(Br)[nH]c3ccccc23)N(C)C(=O)C(C)NC(=O)C(C)C1 (centres undefined) | -1 | -8 | nt | -2 | -3 | -1
Nc1c2c(nc3sc4c(c13)CCCC4)CCCC2 | -2 | 11* | 15 | 1 | 0 | 0
O=C(NCCN1CCC2(CC1)C(=O)NCN2c1ccccc1)c1ccc(F)cc1 | -1 | 2 | nt | 0 | -2 | nt
O=C1NC(=O)C(=Cc2cc(Cl)ccc2OCc2ccc(C(=O)O)cc2)C(=O)N1 | -2 | -1 | 4 | 0 | -1 | 5.5*
O=C(NCCO)c1nsnc1NCCCl | -1 | -2 | 2 | 0 | 0 | -1
COC(=O)C1=C(c2cccc(OC)c2OC)C[C@@H]2CC[C@H]1N2C(=O)NCC1CC1 | -1 | 0 | 2 | 0 | -1 | 0
CCOC(=O)c1ccccc1N | -1 | 5 | -1 | 1 | 2 | 0
CN1CCC(N(C)c2ncnc3ccc(Br)cc23)CC1 | -1 | 4 | nt | 0 | 0 | 2
C#C[C@]1(O)CC[C@H]2[C@@H]3CCC4=Cc5nc6nc7ccccc7n6cc5C[C@]4(C)[C@H]3CC[C@@]21C | -1 | 0 | -3 | -2 | -3 | -1
COc1ccc2c(c1)CC1(CN2C)C(=O)NC(=O)N(c2ccc(C)cc2)C1=O (centres undefined) | 0 | 2 | 52* | 1 | 4 | 1
O=c1c2ccccc2nc(/C=C/c2ccccc2O)n1-c1ccccc1O | -1 | -1 | 47* | -1 | -1 | -3
COc1ccc(C2=CC(c3ccc4c(c3)OCO4)c3c(c4ccccc4oc3=O)O2)cc1OC (centres undefined) | 0 | 0 | nt | 0 | -2 | 2
COc1ccc2c(c1)NP(=S)(c1ccccc1)N2C (centres undefined) | 0 | 10 | nt | 4.5* | 3 | 5.3*
O=c1c2ccccc2nc(/C=C/c2ccccn2)n1-c1ccccc1 | -1 | 10* | 2 | -1 | -2 | -1
c1ccc(-c2nc(N3CCOCC3)s[n+]2-c2ccccc2)cc1 | 0 | 12* | 4 | 2 | 3 | 2
Nc1ccccc1C(=O)OCc1ccc([N+](=O)[O-])cc1 | -1 | 11* | -1 | 0 | 2 | -1
N/C(=N/[N+](=O)[O-])N1CCN(C(=O)Oc2ccc([N+](=O)[O-])cc2)CC1 | -1 | 0 | 0 | 0 | 0 | 0
CCN1C[C@]2(COC(=O)c3ccccc3N)CC[C@H](OC)C34[C@@H]5C[C@H]6[C@H](OC)[C@@H]5[C@](O)(C[C@@H]6OC)[C@@](O)([C@H]13)[C@@H](OC)[C@@H]42 | -2 | -1 | 0 | 0 | 2 | 0
CN(C)C1C(=O)C(C(N)=O)=C(O)C2(O)C(=O)C3=C(O)c4c(O)cccc4C(C)(O)C3C(O)C12 (centres undefined) | -1 | 1 | -3 | 0 | 0 | 0
CCOC(=O)[C@]12Cc3ccccc3[C@H]1N(C(C)C)C(=O)c1ccccc12 | -1 | -2 | nt | 4.5* | -1 | nt
CN1C(=O)C(=Cc2ccccc2OCc2ccc(Cl)cc2)C(=O)N(C)C1=O | -1 | 4 | 0 | 1 | 1 | -2
COc1cc(C2c3cc4c(cc3CC3COC(=O)C32)OCO4)cc(OC)c1OC (centres undefined) | -1 | -5 | -1 | 4.4* | -2 | -3
CCOC(=O)[C@]12Cc3ccc(C)cc3[C@H]1N(C1CCCCC1)C(=O)c1ccccc12 | -2 | -2 | nt | -1 | -3 | nt
SMILES | ssDAF12 agonist | hgDAF-12 ag | AHR act | DAX1 inh-1 | hcDAF12 agonist | DAX1 inh-2
C=CCn1c(O)c(C(CC)=Nc2cccc(C(F)(F)F)c2)c(=O)[nH]c1=O | 0 | 0 | -4 | 0 | 6.1* | 0
O=C(N/N=C/c1c(O)n(CCC2=CCCCC2)c(=S)[nH]c1=O)c1ccccc1 | 0 | 11* | 9 | 1 | 1 | 1
Cc1nc2ncnn2c(C)c1CCC(=O)N1CCC2(CC1)OCCO2 | -2 | -1 | -1 | 0 | -1 | 4.6*
CC(=O)OC1CCC2(/C=N/O)C(=CCC3C4CCC(=O)C4(C)CCC32)C1 (centres undefined) | -1 | 0 | -1 | 0 | -1 | -1
OCC#CC[N+]1(CC#Cc2ccccc2)CCOCC1 | -2 | 1 | -1 | 0 | 2 | 4.3*
CN1CCCCC1c1ccc(-c2cccnc2)nc1 (centres undefined) | 1 | 5 | 1 | 2 | -2 | 7.3*
COc1ccc2c(c1)CC1(CN2C)C(=O)NC(=O)N(c2ccc(F)cc2)C1=O (centres undefined) | -1 | 2 | 72* | 0 | 6.0* | 1
COCCOC(=O)C1=C(N)OC(C)=C(C(=O)OC)C12C(=O)Nc1ccccc12 (centres undefined) | 0 | 1 | 22 | 0 | 6.2* | 0
O=C1C2(c3ccccc3)CN3CN(C2)CC1(c1ccccc1)C3 | -1 | -2 | 0 | 0 | 1 | -2
COc1ccc(CCNCc2c(OC)ccc3ccccc23)cc1 | -1 | 0 | 4 | 0 | 0 | 0
CN1C(=O)c2ccccc2NC(=O)C1Cc1ccccc1 (centres undefined) | 0 | 0 | 0 | 0 | -1 | 4.9*
c1ccc2c(CN3CCCCC3)c[nH]c2c1 | 0 | 3 | 13 | 1 | 2 | -1
CN1CCN(Cc2cc(=O)n3ccsc3n2)CC1 | 0 | -1 | nt | 1 | 1 | 1
COc1ccc(Cl)cc1N=Cc1c(O)n(C)c(=O)n(C)c1=O | -1 | 4 | 7 | 0 | -3 | 0
CCn1c(O)c(C=Nc2ccc(S(N)(=O)=O)cc2)c(=O)n(CC)c1=S | -1 | -4 | 2 | 0 | 2 | 0
C[C@H]1CC[C@@H]2[C@@H](C)[C@H]3[C@H](C[C@H]4[C@@H]5CC=C6C[C@@H](O[C@@H]7O[C@H](CO)[C@H](O)[C@H](O[C@@H]8O[C@H](CO)[C@@H](O)[C@H](O)[C@H]8O)[C@H]7O[C@@H]7O[C@@H](C)[C@H](O)[C@@H](O)[C@H]7O)CC[C@]6(C)[C@H]5CC[C@]34C)N2C1 | -1 | -7 | -1 | -2 | -2 | 4.3*
O=C(NCCN1CCC2(CC1)C(=O)NCN2c1ccccc1)c1ccc(Cl)cc1 | -1 | 0 | nt | 0 | -1 | nt
CC1CCCCN1CC(O)c1c[nH]c2ccccc12 (centres undefined) | 0 | 1 | 17 | 0 | 6.4* | 4
